Assay outcomes from PubChem BioAssay.
The list is not random: actives were taken first. Their share in the collection is about 3.6%.
KKLEB cytotox = CF airway cell cytotoxicity counter-screen; KKLEB CF airway cells viability, ATPlite luminescence, overnight; stronger effect = lower value; cells stimulated with P. aeruginosa culture filtrate; AID 602141; activity change (cytotoxicity), % at 5 µM; 0.36% of 360,000 active;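 active = corrected activity change at or below -50% at 5 µM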
CF NFkB block = cystic fibrosis NF-kB activation inhibition; KKLEB NF-kB-GFP reporter, PAF-induced, GFP fluorescence overnight; inhibition, % at 5 µM; 0.86% of 360,000 active;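 active = at least 50% inhibition at 5 µM, scaled per plate between neutral and stimulator controls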;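 also: PAF is a Pseudomonas aeruginosa culture filtrate used as stimulus; plate controls were PAF-stimulated DMSO wells for no effect and unstimulated DMSO wells for full effect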
Mdm2 MdmX PPI = inhibitors of human Mdm2/MdmX interaction; O15151+Q00987; SaOS-2 split-luciferase Mdm2/MdmX complementation, luminescence; inhibition, % at 8 µM; 3% of 330,000 active; AID 485346;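 active = inhibition of at least 50% at 8 µM in the primary screen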
Target sequence (O15151 whole entry, looked up): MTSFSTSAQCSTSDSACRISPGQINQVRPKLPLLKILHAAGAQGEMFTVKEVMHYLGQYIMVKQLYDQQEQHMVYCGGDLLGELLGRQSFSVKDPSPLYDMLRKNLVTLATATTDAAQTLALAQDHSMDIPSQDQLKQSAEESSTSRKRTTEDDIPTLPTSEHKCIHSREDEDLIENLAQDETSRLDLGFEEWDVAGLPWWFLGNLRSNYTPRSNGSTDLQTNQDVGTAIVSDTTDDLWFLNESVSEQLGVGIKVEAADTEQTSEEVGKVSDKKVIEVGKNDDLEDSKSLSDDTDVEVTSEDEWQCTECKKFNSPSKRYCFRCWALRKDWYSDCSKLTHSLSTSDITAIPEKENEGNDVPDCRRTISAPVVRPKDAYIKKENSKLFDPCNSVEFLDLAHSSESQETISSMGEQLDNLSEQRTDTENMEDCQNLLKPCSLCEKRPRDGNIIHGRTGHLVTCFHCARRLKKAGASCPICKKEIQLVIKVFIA
Target sequence (Q00987 whole entry, looked up): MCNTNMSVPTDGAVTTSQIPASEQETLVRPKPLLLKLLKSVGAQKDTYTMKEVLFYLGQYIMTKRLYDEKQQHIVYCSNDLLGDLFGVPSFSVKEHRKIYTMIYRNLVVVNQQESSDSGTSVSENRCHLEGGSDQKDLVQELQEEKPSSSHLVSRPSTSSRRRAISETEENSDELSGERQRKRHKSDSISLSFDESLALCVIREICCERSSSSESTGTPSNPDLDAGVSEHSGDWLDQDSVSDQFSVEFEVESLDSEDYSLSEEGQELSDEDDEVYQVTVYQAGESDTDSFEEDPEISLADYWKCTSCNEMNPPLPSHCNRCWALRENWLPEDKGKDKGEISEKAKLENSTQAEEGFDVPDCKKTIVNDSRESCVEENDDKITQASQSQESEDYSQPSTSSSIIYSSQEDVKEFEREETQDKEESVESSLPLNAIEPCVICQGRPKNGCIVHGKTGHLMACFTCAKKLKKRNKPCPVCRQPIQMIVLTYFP
LGR2 inh = Drosophila LGR2 receptor signaling inhibition | HEK293 LGR2, CRE-luciferase, bursicon-stimulated, 4 h | inhibition, % at 9.99 µM | 0.35% of 380,000 active | AID 720647;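 active = drop in luminescence signal, shown as inhibition above about 50% in the replicate tests, limit read from the data, passing the limit was not always enough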;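 also: agonist challenge used bursicon conditioned medium at about half maximal strength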
Peg3 prom inh = reduces Peg3 promoter-driven luciferase expression in HeLa. HeLa PEG-Prom luciferase reporter, luminescence, overnight. inhibition, % at 20 µM. 1.7% of 360,000 active;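 active = inhibition of at least 50% at 20 µM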
HSP90 refold inh = HSP90 refolding inhibition in rabbit reticulocyte lysate; AID 1789; inhibition, % at 5.6 µM; 0.91% of 290,000 active; luciferase refolding luminescence, 3 h;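 active = inhibition above the screen-wide mean plus 3 SD, computed separately per campaign, cut at about 16% in these data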;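 also: 0% = DMSO wells and 100% = 60 µM geldanamycin wells; inhibitors lower the luminescence because luciferase stays unfolded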
Mdm2 MdmX conf = confirmation of human Mdm2/MdmX interaction inhibitors; Mdm2-MdmX binding, luminescent assay; 55% of 10,000 active; shares compounds with Mdm2 MdmX PPI; inhibition, % at 8 µM; AID 489028; in the data active = inhibition above about 40%
FLuc counter = full-length luciferase inhibition in Mdm2/MdmX counter-screen | 77% of 6,200 active | inhibition, % at 8 µM | SaOS-2 full-length luciferase counterscreen, luminescence | shares compounds with Mdm2 MdmX PPI;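 active = mean inhibition at 8 µM reaching about 37%, which flags the compound as non-specific, limit read from the data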;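 also: p53-null SaOS-2 cells with luciferase driven by a doxycycline-inducible promoter; compound on cells about two nights before reading with doxycycline added after day one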
* marks the source's active call; other numbers are inactive results; u = inconclusive; x = not tested or not shown.

SMILES	KKLEB cytotox	CF NFkB block	Mdm2 MdmX PPI	LGR2 inh	Peg3 prom inh	HSP90 refold inh	Mdm2 MdmX conf	others
O=C(NCC1CC1)[C@H]1[C@H](CO)[C@H]2Cn3c(cccc3=O)[C@H]2N1C(=O)Nc1ccccc1	x	x	x	8.4	x	x	x
Clc1ccc(OCCCNCc2ccccc2)c(Br)c1	0.4	1.9	65.3*	-2.7	3.3	0.1	24.4
O=C(Nc1ccc(Cl)cc1)c1nc[nH]c1C(=O)NCCCNC(=O)c1[nH]cnc1C(=O)Nc1ccc(Cl)cc1	x	x	97.1*	x	x	x	-5.1
CO[C@H]1CN(C)C(=O)c2cc(NS(=O)(=O)CC(F)(F)F)ccc2OC[C@H](C)N(Cc2nccs2)C[C@H]1C	x	x	x	12.0	x	x	x
Cc1ccc(C)c(Sc2ccc(NC(=O)CCl)cc2)c1	x	x	66.9*	-21.1	x	4.0	29.6
CC1=CC(C)(C)Nc2ccc(OC(=O)CN3C(=O)CCC3=O)cc21	-10.4	10.8	55.4*	x	44.5	0.8	11.4
CCCCCCN1C[C@H](n2cc(COC(=O)c3ccccc3)nn2)[C@@H](O)C[C@@H]1c1ccccc1	-11.5	23.7	x	3.3	13.0	x	x
COc1ccc(CSCC(=O)N/N=C/c2ccccc2O)cc1	-5.6	6.7	57.4*	-4.1	17.4	4.0	35.6	FLuc counter=64.8*
COc1ccc(-c2cc3c(=O)n(CC(=O)N4CCCC4)ncn3n2)cc1	11.0	-25.4	10.7	4.4	-35.4	-7.4	x
COc1cccc(NC(=O)N(C)C[C@H]2Oc3cc(/C=C/c4ccccc4)ccc3S(=O)(=O)N([C@@H](C)CO)C[C@@H]2C)c1	x	x	x	-52.5	x	x	x
COCC(=O)N1CC(=O)N2[C@H](CO)[C@@H](c3ccc(C#CC(C)C)cc3)[C@H]2C1	x	x	x	6.3	x	x	x
Cc1cccc(/C=C/c2ccccc2)n1	7.5	-17.2	x	-65.8	-146.5	x	x
COc1cc(OC)c(OC)cc1/C=N/NC(=O)c1cc(-c2cccn2C)n[nH]1	1.2	-6.6	-5.0	x	-3.6	-1.0	x
O=C(CCCN1C(=O)S/C(=C\C=C\c2ccccc2)C1=O)Nc1ccc(O)cc1	9.4	-33.6	53.3*	-23.9	-345.8	-2.4	-0.6
CN(C)CCCN(C(=O)/C=C/c1cccs1)c1nc2ccc(F)cc2s1	-29.6	45.1	58.6*	12.3	-10.4	0.4	38.9	FLuc counter=62.7*
C[C@@H]1CN([C@@H](C)CO)S(=O)(=O)c2ccc(C#CCN(C)C)cc2O[C@H]1CN(C)Cc1ccccc1	x	x	x	-8.0	x	x	x
CSc1cccc(NC(=O)Nc2ccc(Cl)cc2)c1	6.1	11.2	5.9	x	-69.0	-0.1	x
CCc1nc2c(c(=O)c3ccccc3n2C)c(=O)n1C1CCCCCC1	0.8	21.1	51.7*	49.2	-18.5	-4.5	76.1*	FLuc counter=80.7*
C=CCCC(=O)Nc1nc(C)c(-c2csc(Nc3ccc(Cl)cc3Cl)n2)s1	-9.2	4.9	53.8*	25.3	-8.8	3.2	-17.1
C/C(=N\NC(=O)c1ccc2c(c1)OCCO2)c1ccccc1	1.4	-5.7	71.3*	-44.8	-22.1	-1.6	-12.9
Cc1ccc(CNC(=O)Cc2ccc(-c3ccccc3)cc2)cc1	-11.5	39.4	57.6*	-30.3	13.2	0.2	60.8*	FLuc counter=73.2*
Oc1ccc(/C=N/Nc2nc(N3CCCCCC3)nc(N3CCCCCC3)n2)c(O)c1	21.9	-16.7	66.0*	-3.2	28.6	-0.1	-12.6
C[C@]12c3[nH]c4cc(-c5ccco5)ccc4c3CCN1C(=O)[C@@H](CC(=O)NCC13CC4CC(CC(C4)C1)C3)C[C@@H]2C(=O)N1CCOCC1	5.1	-0.3	85.2*	21.0	35.2	x	16.1
COC(=O)C(=Cc1ccc(OCc2ccc([N+](=O)[O-])cc2)c(OC)c1)C(=O)OC	-19.9	42.2	91.7*	x	-52.0	-0.8	8.2
CCOc1ccccc1C(=O)Nc1ccc2nc(N3CCN(c4ncccn4)CC3)cc(C)c2c1	x	x	95.8*	x	x	-2.7	84.2*	FLuc counter=51.1*
SMILES	KKLEB cytotox	CF NFkB block	Mdm2 MdmX PPI	LGR2 inh	Peg3 prom inh	HSP90 refold inh	Mdm2 MdmX conf	others
COc1ccccc1C#Cc1ccc2c(c1)[C@@H]1[C@@H](CCN1C(=O)Cc1ccccc1)[C@H](CO)N2	x	x	x	5.5	x	x	x
CO[C@H]1CN(C)C(=O)c2cc(NC(=O)NC(C)C)ccc2OC[C@@H](C)N(CCC(F)(F)F)C[C@@H]1C	x	x	x	-6.5	x	x	x
CCCCCCCNC(=O)C1(CC2CC(c3ccc(Cl)cc3)=NO2)CCNCC1 (stereo not drawn)	-19.2	25.4	100.3*	12.6	111.0*	-1.8	69.1*	FLuc counter=25.4
N#C[C@@H]1[C@@H](c2ccc(C#CC3CCCCC3)cc2)[C@@H](CO)N1C(=O)Cc1ccccn1	x	x	x	24.7	x	x	x
C[C@@H]1CCCCO[C@H](CN(C)CC2CC2)[C@H](C)CN([C@H](C)CO)C(=O)c2cc(NS(=O)(=O)c3ccccc3)ccc2O1	x	x	x	-2.4	x	x	x
Nc1nc(N)c(N=O)c(OCC2CCCCC2)n1	10.2	41.5	57.1*	-21.1	-22.1	-2.9	33.4
CO[C@@H]1CN(C)C(=O)c2cc(NC(=O)NC(C)C)ccc2OC[C@@H](C)N(C(=O)C2CCC2)C[C@@H]1C	x	x	x	8.5	x	x	x
CC12CCC(=O)C=C1CCC1C2CCC2(C)C(C(=O)CO)CC(O)C12 (stereo not drawn)	-6.8	2.5	x	4.3	7.6	x	x
Cc1cccc(OCC(=O)Nc2cc(NC(=O)COc3cccc(C)c3C)cc(C(=O)O)c2)c1C	7.2	-2.0	25.3	17.4	-2.2	1.6	x
CCCCSc1nc(C)cc(SCC(=O)N/N=C/c2cccc(OC)c2O)n1	-0.4	9.6	72.0*	u	53.5*	0.3	79.5*	FLuc counter=34.4
C[C@H]1CN([C@@H](C)CO)C(=O)c2cc(NC(=O)C3CCCCC3)ccc2O[C@H]1CN(C)Cc1ccc(-c2ccccc2)cc1	2.6	7.3	81.3*	4.2	29.5	x	23.4
CC[C@@]1(c2ccccc2OC)ON(c2ccccc2C(F)(F)F)C1=O	4.2	59.1*	88.9*	u	80.7*	x	80.3*	FLuc counter=51.4*
C[C@@H]1CN([C@@H](C)CO)C(=O)c2cc(NC(=O)Nc3cccc4ccccc34)ccc2O[C@@H](C)CCCCO[C@@H]1CN(C)Cc1ccc2c(c1)OCO2	x	x	x	-1.0	x	x	x
C[C@@H]1CN([C@H](C)CO)C(=O)c2cc(C3=CCCCC3)cnc2O[C@H]1CN(C)C(=O)NC1CCCC1	x	x	x	-10.9	x	x	x
O=C(C[C@@H]1C[C@H]2c3cc(NC(=O)C4CCC4)ccc3O[C@H]2[C@@H](CO)O1)NCc1ccc(Cl)cc1	x	x	x	2.0	x	x	x
CNC(=O)CN(c1cc(OCCOC)c(Cl)cc1Cl)S(=O)(=O)c1ccc(OC)cc1	10.8	4.2	56.5*	-1.1	0.5	1.7	48.1*	FLuc counter=79.3*
Cn1c(=O)[nH]c(=O)c2c1nc(N1CCN(c3ccccc3)CC1)n2CCSc1ncccn1	-14.1	19.6	53.7*	2.2	31.9	-1.6	23.9
